Compound activity from PubChem BioAssay.
FLuc inh: blocks purified firefly luciferase enzyme activity. purified P. pyralis luciferase, luminescence, biochemical. Potency, µM (series often up to 115 µM), most hits filed as inhibitors. actives 2.5% (n = 76,000). P08659. AID 1347043; further: nearly all actives have a fitted effect of over 65% in size
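Purified P. pyralis luciferase (10nM final) in 50mM Tris acetate pH 7.5, 10mM Mg acetate, 0.01% Tween-20, 0.05% BSA with 10uM D-luciferin and 10uM ATP. Compounds titrated qHTS. Luminescence imaged on CCD.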
NIH3T3 tox: cytotoxic compounds in NIH 3T3 cells; actives 4.3% (n = 94,000); AID 1345082; Potency, µM (highest dose often 96.7 µM), for inactives: at the top dose activity change, negative = cytotoxicity, hits mostly inhibitors; NIH 3T3 viability, CellTiter-Glo ATP luminescence, 48-72 h; further: nearly all actives have a fitted effect of over 55% in size
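ATP-dependent luminescence (CellTiter-Glo) served as the viability signal for NIH 3T3 cells treated with compound for 48 or 72 hr at 37 °C.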
GPT2 inhibitor: GPT2 alanine aminotransferase inhibition | Q8TD30 | Recombinant GPT2, coupled pyruvate oxidase/HRP Amplex Red fluorescence | Potency, µM (top dose mostly 57.7 µM), inactives show at the top dose activity change, negative = inhibition, usual class: inhibitors | actives 0.25% (n = 100,000) | AID 1671188; further: nearly all actives have a fitted effect of over 60% in size
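Fluorescence read-out: pyruvate from GPT2 turnover coupled to pyruvate oxidase, HRP and Amplex Red (0.2mM ThPP, 0.2U/mL PO and HRP, 50uM Amplex final). Substrates 250uM a-KG, 2mM L-alanine; enzyme 10ng/uL; 30 min RT.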
HEK cytotox: cytotoxic compounds in HEK 293 cells; HEK 293 viability, ATP luminescence (CellTiter-Glo), 48-72 h; Potency, µM (doses to about 115 µM), without a hit: top-dose activity change, negative = cytotoxicity, actives largely listed as inhibitors; actives 6.6% (n = 94,000); AID 1345083; further: nearly all actives have a fitted effect of over 60% in size
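Viability of HEK 293 cells, plated at 250 cells/well, was judged by cellular ATP after compound treatment for 48 or 72 hr. Luminescence was imaged 10 min after CellTiter-Glo addition at room temperature.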
NPR1 antag: antagonists of human natriuretic peptide receptor Npr1. AID 1347048. actives 1.6% (n = 76,000). HEK293 hNpr1 GloSensor cGMP, ANP-stimulated luminescence. Potency, µM (highest dose often 46.3 µM), for inactives: at the top dose activity change, negative = inhibition, hits mostly inhibitors; calls by dose curve; further: nearly all actives have a fitted effect of over 60% in size
Target sequence (P16066 whole entry, looked up): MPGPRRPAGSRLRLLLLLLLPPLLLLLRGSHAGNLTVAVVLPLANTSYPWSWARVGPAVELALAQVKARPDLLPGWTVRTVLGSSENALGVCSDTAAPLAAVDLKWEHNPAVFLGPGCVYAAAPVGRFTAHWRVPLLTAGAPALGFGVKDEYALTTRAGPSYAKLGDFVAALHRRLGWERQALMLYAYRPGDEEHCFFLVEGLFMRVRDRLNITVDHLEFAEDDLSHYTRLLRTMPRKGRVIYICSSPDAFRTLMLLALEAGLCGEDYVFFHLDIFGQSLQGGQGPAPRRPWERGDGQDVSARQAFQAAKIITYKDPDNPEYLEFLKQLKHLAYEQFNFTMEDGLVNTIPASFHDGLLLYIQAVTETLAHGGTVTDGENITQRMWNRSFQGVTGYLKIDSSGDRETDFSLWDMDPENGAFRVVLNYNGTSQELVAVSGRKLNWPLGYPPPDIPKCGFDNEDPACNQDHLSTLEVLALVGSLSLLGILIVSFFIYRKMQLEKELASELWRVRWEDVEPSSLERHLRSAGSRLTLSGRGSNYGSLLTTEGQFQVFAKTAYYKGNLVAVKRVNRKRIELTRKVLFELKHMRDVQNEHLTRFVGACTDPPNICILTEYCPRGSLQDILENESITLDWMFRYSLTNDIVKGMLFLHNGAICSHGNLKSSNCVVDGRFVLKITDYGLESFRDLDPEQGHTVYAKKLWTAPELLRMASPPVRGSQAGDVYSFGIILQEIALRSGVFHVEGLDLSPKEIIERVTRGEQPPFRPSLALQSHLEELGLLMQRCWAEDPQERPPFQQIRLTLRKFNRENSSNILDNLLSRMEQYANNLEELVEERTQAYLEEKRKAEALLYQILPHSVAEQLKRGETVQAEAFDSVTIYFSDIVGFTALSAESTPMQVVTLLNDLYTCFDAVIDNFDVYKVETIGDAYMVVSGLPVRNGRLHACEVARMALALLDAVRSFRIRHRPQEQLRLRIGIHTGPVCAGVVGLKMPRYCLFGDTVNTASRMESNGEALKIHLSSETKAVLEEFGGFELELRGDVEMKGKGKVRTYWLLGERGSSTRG
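Compound pre-incubated 30 min at room temperature on GloSensor-loaded HEK293 cells stably carrying hNpr1 and the pGS-40F cGMP biosensor. Stimulation uses hNppA at 0.1 nM final; luminescence is taken at baseline and 20 min post-agonist.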
The depositor's hits bear a star; i = inactive; ? = inconclusive; · = no result given; [ ] = dose if it differs, or a comment. Sampled rows, rich in hits. Any-hit rate of the full collection: about 10%. Unless noted, the call rests on the fitted dose curve; in most records, active means well fitted curve in the direction sought with a large enough effect; inconclusive means small, poorly fitted or top-dose-only effect, or another doubt; inactive means no such curve, though single readings can be large; an effect the other way counts as inactive or inconclusive. On the % scale 0 is the no-effect control and ±100 the full control effect; potency means the concentration at half of the fitted maximal effect.

SMILES	FLuc inh	NIH3T3 tox	GPT2 inhibitor	HEK cytotox	NPR1 antag
CC(C)NC(=O)Cc1cccn1-c1ccc(F)cc1	i	-5%	?	-7%	-15%
COc1ccc(NC(=O)[C@@H]2C[C@@H](c3ccc(F)cc3)N(CCOc3ccccc3)C2)cc1	i	?	-25%[88.5 µM]	?	?
CN(Cc1ccccc1)Cc1nnc(C(=O)N2CCC[C@@H]2c2ccc(Br)cc2)n1Cc1ccccc1	i	18µM*	4%	32µM*	-20%
C=CCNC(=O)[C@@H]1Cc2cn(CC=C)c3cccc(c23)[C@H](CC(C)C)N1	i	?	2%[88.5 µM]	?	-2%[70.6 µM]
O=C(NCc1cccc(Cl)c1)c1ccc2nnc(-c3cc(C(F)(F)F)cc(C(F)(F)F)c3)n2c1	·	?	i	14µM*	·
O=C(c1ccc(F)cc1)N1CCC(Oc2ccccc2)C1 (stereo unspecified)	i	i	i	4%	0%
O=C1CC2(CCN(Cc3ccc(F)cc3)CC2)Oc2ccccc21	i	?	2%[88.5 µM]	50µM*	-1%[70.6 µM]
Cn1ccnc1CN1CCN(C(=O)c2cn(Cc3ccc(Cl)cc3)nn2)CC1	i	-13%	1%	-3%	0%
CCC(=O)NC[C@H]1Cn2cc(-c3ccc(OC)cc3)nc2CO1	63µM*	4%[138 µM]	-5%[88.5 µM]	2%[172 µM]	-1%[70.6 µM]
O=C(CCC1CCCC1)N1CC(CO)C2(CCNCC2)C1 (stereo unspecified)	·	-4%	i	1%	·
COC(=O)c1cccc(NC(=S)N[C@@H]2C=C[C@@H](c3c(C)nn(-c4ccc(C(C)C)cc4)c3C)C2)c1	13µM*	?	-16%	?	?
COc1ccccc1C(=O)NC[C@H]1Cn2c(-c3ccc(Cl)cc3)cnc2CO1	i	10µM*	-3%[88.5 µM]	13µM*	?
O=C(c1ccc(Cl)cc1)N1CCC2(CC1)CC(c1cccc(C(F)(F)F)c1)=NO2	·	?	·	32µM*	·
CC(C)N(Cc1cn(Cc2ccccc2)nc1-c1cc2ccccc2o1)CC1CCC(=O)N1 (stereo unspecified)	i	-6%	?	2%	0%
CC1=C[C@@H](CNS(=O)(=O)c2ccccc2)[C@H](C(C)C)C[C@H]1Cc1nc2ccncc2[nH]1	i	79µM*	2%[88.5 µM]	71µM*	-23%[70.6 µM]
COc1ccc(-c2noc([C@@H]3C[C@H](NCc4ccc(F)cc4)CN3C)n2)cc1	63µM*	?	3%[88.5 µM]	100µM*	-6%[70.6 µM]
O=C1[C@@H]2C[C@@H](CN2CC2CC2)Oc2ccccc2N1Cc1cccnc1	i	-23%[174 µM]	0%[88.5 µM]	?	-17%[70.6 µM]
CNC(=O)[C@@H](c1ccccc1F)N1CCC[C@H]1C(=O)NCC1CC1	i	i	0%[88.5 µM]	5%[172 µM]	-1%[70.6 µM]
O=C(N[C@H]1CO[C@H]2[C@@H]1OC[C@@H]2n1cc(-c2ccccc2)nn1)c1ccc(C(F)(F)F)cc1	i	?	4%	40µM*	?
COCC(=O)N(C1CCOCC1)C1CCN(C(=O)Cc2cccnc2)CC1	i	i	i	?	1%
Cc1ccc(Nc2ccnc(N3CCCN(C(=O)Cc4cccc(Cl)c4)C3)n2)cc1	·	28µM*	4%	13µM*	·
CC1=NS(=O)(=O)N(C)C=C1C(=O)OCc1nc(C2CC2)no1	i	-3%	i	-3%	-5%
Cc1cc(C)cc(-c2ccc(CN3CCCC3C(=O)Nc3cccc(F)c3)cc2)c1 (stereo unspecified)	·	?	-6%	?	·
COc1ncccc1-c1cnc2[nH]cc(CC(=O)Nc3ccccn3)c2c1	i	?	i	?	?
CN(Cc1ccccc1)Cc1cc(C[C@H]2CNCC[C@H]2CC(=O)NC2CCCCC2)no1	i	79µM*	-18%	?	-3%
SMILES	FLuc inh	NIH3T3 tox	GPT2 inhibitor	HEK cytotox	NPR1 antag
Cc1ccc(C2Cn3cnc(C(=O)N4CCC(C(=O)NCc5ccc(F)cc5F)CC4)c3CO2)cc1 (stereo unspecified)	?	-4%	i	-23%	-7%
COCCNC(=O)[C@H]1C[C@H](Oc2ccccc2)CN1C(=O)NCc1ccc(C)cc1	i	-5%	-6%	i	0%
CCC(C(=O)N1CCCN(c2cc(-c3ccc(OC)cc3)[nH]n2)CC1)c1ccccc1 (stereo unspecified)	i	?	?	40µM*	-2%
c1cc2nc(-c3ccsc3)[nH]c2cn1	?	?	0%[88.5 µM]	?	-10%[70.6 µM]
CC(C)C[C@@H]1N[C@H](C(=O)NC2CCC2)Cc2cn(Cc3ccncc3)c3cccc1c23	i	79µM*	-14%[88.5 µM]	?	?
CCC(CC)C(=O)NC[C@@H]1C=C(C)[C@H](Cc2nc3ccc(C)cc3[nH]2)C[C@H]1C(C)C	i	?	i	63µM*	-17%[70.6 µM]
O=C(Nc1ccc(F)cc1)c1ccc2c(c1)OCCN(C1CCC1)C2	45µM*	?	4%[88.5 µM]	?	-18%[70.6 µM]
COc1ccccc1-c1cccc(CN2CCC(NC(=O)Nc3ccccc3F)CC2)c1	·	18µM*	i	25µM*	·
O=C(c1cccc(F)c1)N1CC(Oc2ccc(-c3nc(-c4ccccc4)no3)cc2)C1	i	-5%	i	?	-1%
O=c1cc(N2CCOCC2)oc2c(NCc3cnccn3)nccc12	i	100µM*	i	-3%[172 µM]	4%[70.6 µM]
COc1ccc(CN2CCC3(CC2)NC(=O)c2ccccc2O3)cc1	i	-6%[138 µM]	i	-24%[172 µM]	17%[70.6 µM]
COCCCNc1cc(-c2cccc(C(F)(F)F)c2)nc2c(C)noc12	i	?	3%[88.5 µM]	79µM*	-16%[70.6 µM]
O=C(c1cccc(C(F)(F)F)c1)N1CCOCC2(CN(Cc3ccccc3)C2)C1	i	7.1µM*	1%[88.5 µM]	7.1µM*	-3%[70.6 µM]
Cc1cc(F)ccc1NC(=O)CCC1CCCN(Cc2cn[nH]c2-c2cccc(F)c2)C1 (stereo unspecified)	i	?	-13%	?	0%
NCCO[C@H]1C[C@@H](O)C12CCN(S(=O)(=O)c1ccc(F)cc1)CC2	i	-20%	i	i	0%
O=C(Nc1ccccc1)N1Cc2[nH]cnc2C[C@H]1c1nc(-c2ccc(Cl)cc2)no1	45µM*	?	-7%[88.5 µM]	100µM*	?
Cc1ccc(C2=NC3(CCN(C(=O)Cc4ccc(Cl)cc4)CC3)ON2)cc1	i	-21%	i	-25%	-3%
O=C(CCn1ccn2nc3c(c2c1=O)CCCC3)N1CC(=O)N(CCc2ccccc2)C(=O)C1	i	i	i	-3%	?
Cn1nccc1OCc1cn2c(=O)n(C)cc(-c3cccc(OC(F)(F)F)c3)c2n1	i	?	i	89µM*	-10%[70.6 µM]
